Experimental findings from PubChem BioAssay (NCI) are described below.

Experiment [1] is described as follows: NCI Yeast Anticancer Drug Screen. Data for the rad50 strain (AID 155).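 Also: 0% = growth of vehicle-only cultures of the same strain.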 Conditions: S. cerevisiae rad50 strain growth inhibition; at 50.0 µM; active compounds read high. The procedure, abridged: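 Vehicle-treated cultures provide the reference for the growth inhibition reported for compound-exposed, repair-deficient yeast.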
Experiment [2] can be described thus: NCI Yeast Anticancer Drug Screen. Data for the mec2-1 strain (AID 157). The following applies: S. cerevisiae mec2-1 strain, at 50.0 µM, active compounds read high. The procedure, abridged:
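Vehicle-treated cultures served as reference for growth inhibition of compound-exposed mec2-1 yeast.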

Experiment [3] is described as follows: NCI Yeast Anticancer Drug Screen. Data for the sgs1 mgt1 strain (AID 161).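 Also: 0% = growth of cultures given vehicle only.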 Conditions: S. cerevisiae sgs1 mgt1 strain, at 50.0 µM, active compounds read high. The procedure, abridged:
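Mutant yeast exposed to compound; growth scored against vehicle-only wells.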

Experiment [4] can be described thus: NCI Yeast Anticancer Drug Screen. Data for the cln2 rad14 strain (AID 165).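 Also: 0% = growth equal to vehicle treated cultures.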 The following applies: S. cerevisiae cln2 rad14 strain, at 50.0 µM, active compounds read high. A digest of the protocol: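 Each compound was tested on cln2 rad14 yeast. Inhibition of growth was calculated against vehicle-exposed controls.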
The nature of experiment [5]: NCI Yeast Anticancer Drug Screen. Data for the bub3 strain (AID 167). Conditions: S. cerevisiae bub3 mutant strain, at 50.0 µM, active compounds read high. The procedure, abridged: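 Mutant yeast screening strain plus compound; vehicle-treated cultures serve as the 0% inhibition reference.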
A short description of experiment [6]: NCI Yeast Anticancer Drug Screen. Data for the mlh1 rad18 strain (AID 175). Conditions: S. cerevisiae mlh1 rad18 strain growth inhibition; at 50.0 µM; active compounds read high. The procedure, abridged:
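Vehicle-treated cultures served as the reference for growth inhibition in a yeast strain carrying DNA damage repair alterations exposed to each compound.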

Compounds without any hit were thinned out: in the full panel of roughly 79,000, 15% have a hit. Unmarked numbers belong to inactive results. The source made the active and inactive calls. Rule as the data show it: active = growth inhibition above about 70%; inactive = the rest.

Consider `COc1ccc2c(N=[N+]=[N-])cc(C)nc2c1`, for which the growth inhibition in experiment [1] is -42.2%; in experiment [2] it was -1.45%; in experiment [3], -16.9%; in experiment [4], -57.5%; in experiment [5] it was 1.55%; in experiment [6], 20.4%.
Consider `CCOc1ccccc1N=Nc1c(C)nn(C(=S)SC)c1OCC`, for which the growth inhibition was 22.5% in experiment [1]; 18.4% in experiment [2]; 26.4% in experiment [3]; 30.2% in experiment [4]; 14% in experiment [5]; 39.2% in experiment [6].
As for `Cc1ccc(N=NC(=O)NNc2ccc(C)c([N+](=O)[O-])c2)cc1[N+](=O)[O-]`, the growth inhibition was 55% in experiment [1]; 3.9% in experiment [2]; 17.6% in experiment [3]; 16.1% in experiment [4]; 6.45% in experiment [5]; 32.4% in experiment [6].
Turning to `CC1=CCCC(C)(C)C1/C=C/C(C)=N/NC(=O)Nc1ccccc1` (stereo unspecified), the growth inhibition in experiment [1] was 32.2%; in experiment [2], -6.2%; in experiment [3], 0.25%; in experiment [4], -8.85%; in experiment [5] it was 8.85%; in experiment [6], 16.4%.
As for `CCCCN(CCCC)CCCCCCCCCCCO`, the growth inhibition in experiment [1] was 38.7%; in experiment [2], -8.35%; in experiment [3], 34.5%; in experiment [4], -22.9%; in experiment [5] it was 30.8%; in experiment [6], 27.6%.
For `O=C(O)c1cc(O)c(O)c(Cl)c1`, the growth inhibition in experiment [1] is 10.3%; in experiment [2] it was 6.15%; in experiment [3], 4.1%; in experiment [4], -9%; in experiment [5], 6.6%; in experiment [6], 5.05%.
Turning to `CC(C)NP(=O)(OC1CC(C)(C)N(O)C(C)(C)C1)OC1CC(C)(C)N(O)C(C)(C)C1`, the growth inhibition in experiment [1] is 26.1%; in experiment [2] it was 18.6%; in experiment [3] it was 13.4%; in experiment [4], -16.3%; in experiment [5], 2%; in experiment [6], 5.65%.
With `COc1ccc(/C=C/C(=O)c2c(-c3ccccc3)nn(C)c(=O)c2N2CCCC2)cc1`, the growth inhibition is -23.8% in experiment [1]; -20.3% in experiment [2]; -33.2% in experiment [3]; -24.4% in experiment [4]; -11.2% in experiment [5]; -34.1% in experiment [6].
Turning to `COc1ccc2c(c1OC)C(Cc1ccccc1)N1CCc3cc4c(cc3C1C2)OCO4` (stereo unspecified), the growth inhibition is 21.4% in experiment [1]; 59% in experiment [2]; 48% in experiment [3]; 50.8% in experiment [4]; 51.6% in experiment [5]; 77.8% (active) in experiment [6].
Regarding `Cc1ccc(S(=O)(=O)Nc2cccc3c(=O)[nH]cnc23)cc1`, the growth inhibition is 1.6% in experiment [1]; -13.8% in experiment [2]; 1.2% in experiment [3]; -37.2% in experiment [4]; 10.3% in experiment [5]; 18.8% in experiment [6].
In the case of `Cn1c(=O)c2nc3sc4c(n3c2n(C)c1=O)C(=O)c1ccccc1C4=O`, the growth inhibition in experiment [1] is -17%; in experiment [2], 21.4%; in experiment [3], 11.2%; in experiment [4], -11.2%; in experiment [5], -11%; in experiment [6], 25.4%.
For `CC(=O)OCC(=O)c1ccccc1`, the growth inhibition was -10.8% in experiment [1]; 6.65% in experiment [2]; -3.8% in experiment [3]; -4.15% in experiment [4]; 30.5% in experiment [5]; -13.6% in experiment [6].
For the molecule `CCC1COS(=O)(=O)CS(=O)(=O)O1` (stereo unspecified), the growth inhibition in experiment [1] was -27.6%; in experiment [2], -16.2%; in experiment [3], -3.35%; in experiment [4] it was -40.9%; in experiment [5], 11.8%; in experiment [6], 3.1%.
Consider `COc1nc(NCCO)nc(OC)n1`, for which the growth inhibition in experiment [1] is 3.35%; in experiment [2], -2.5%; in experiment [3] it was -16.5%; in experiment [4], -29.6%; in experiment [5], 4.65%; in experiment [6], -4.85%.
Consider `Cc1ccn2c(CCc3nnc4cc(C)ccn34)nnc2c1`, for which the growth inhibition in experiment [1] was -1.4%; in experiment [2], -33.4%; in experiment [3], -42.4%; in experiment [4] it was 0.4%; in experiment [5], -26.1%; in experiment [6], 12.3%.
As to `NCC(=O)c1cc2ccccc2[n+]([O-])c1`, the growth inhibition in experiment [1] was 1.6%; in experiment [2], -4.45%; in experiment [3] it was 1.8%; in experiment [4], -51.2%; in experiment [5] it was -8.5%; in experiment [6], -14.4%.
As for `O=C(O)C(=Cc1ccc([N+](=O)[O-])cc1)C(=O)O`, the growth inhibition in experiment [1] was 11.1%; in experiment [2], -21.8%; in experiment [3] it was 5.95%; in experiment [4] it was -7.35%; in experiment [5] it was -0.7%; in experiment [6] it was -11.6%.
With `CCOC(=O)C1C(=O)CC1(C)C` (stereo unspecified), the growth inhibition was 12.2% in experiment [1]; 6.9% in experiment [2]; 12.2% in experiment [3]; 36% in experiment [4]; 25.9% in experiment [5]; 21.8% in experiment [6].
For the molecule `Cc1cccc(C)c1NC(=S)N(CCC#N)Cc1ccccc1`, the growth inhibition in experiment [1] is 6.8%; in experiment [2], 1.45%; in experiment [3] it was 1.9%; in experiment [4] it was -4.55%; in experiment [5], 12.3%; in experiment [6], -11.1%.
As to `O=C(OC1C#CCSCC#C/C=C\1)c1cnc2ccccc2n1` (stereo unspecified), the growth inhibition was -34% in experiment [1]; -13.4% in experiment [2]; -24.3% in experiment [3]; -11.2% in experiment [4]; -2.55% in experiment [5]; -23% in experiment [6].
Turning to `O=C1C2C3CCC(C3)C2N1Cc1ccccc1` (stereo unspecified), the growth inhibition in experiment [1] is 5.8%; in experiment [2], -1.65%; in experiment [3], -2.15%; in experiment [4], -27.2%; in experiment [5] it was 13.6%; in experiment [6], -14.8%.
